Results filed as inconclusive are left out. Active and inactive are the calls of the source. The calls were made as follows, unless noted: active = hit-call score of the fitted dose curve at least 0.9, where 1 is the maximum; inconclusive = response in the unintended direction; inactive = score below 0.9.
How the values were obtained:
[1] = ATG_NFI_CIS: Attagene CIS-FACTORIAL HepG2 Assay for human Nuclear Factor I (NFI) (AID 2282989; active = hit-call score of the fitted dose curve at least 0.9, where 1 is the maximum; inactive = score below 0.9); conditions: HepG2 cis-regulatory reporter, NFI response element transcription; actives raise or lower the signal
Outline: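 Transient MRTU transfection of HepG2 → 24 h chemical dosing → total RNA, oligo(dT) RT → PCR, 6-FAM primer extension, HpaI cut → capillary electrophoresis. Endpoint fitted bidirectionally relative to DMSO.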

[2] = ATG_NF_kB_CIS: Attagene CIS-FACTORIAL HepG2 Assay for human Nuclear Factor Kappa B (NF-kB) (AID 2282991; active = hit-call score of the fitted dose curve at least 0.9, where 1 is the maximum; inactive = score below 0.9); conditions: HepG2 Attagene cis-factorial NF-kB reporter mRNA; actives raise or lower the signal
Outline: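 HepG2 cells transfected with cis-promoter-driven reporter units, so endogenous transcription factor activity is measured. Reporter mRNA quantified 24 h after dosing by RT-PCR and capillary electrophoresis, with bidirectional fitting against DMSO.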

[3] = ATG_NRF2_ARE_CIS: Attagene CIS-FACTORIAL HepG2 Assay for human Nuclear Factor Erythroid 2 Related Factor 2 (NFR2) response to Antioxidant Response Elements (ARE) (AID 2282992; active = hit-call score of the fitted dose curve at least 0.9, where 1 is the maximum; inactive = score below 0.9;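 as to AC50: reporter mRNA level measured by RT-PCR and capillary electrophoresis fluorescence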); conditions: HepG2 Attagene ARE/NRF2 reporter, transcription factor activity; actives raise or lower the signal
Outline: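 HepG2 cells transiently transfected with multiplexed cis-regulated reporter transcription units measure endogenous transcription factor activity. Reporter mRNA at 24 h is quantified by RT-PCR, fluorescent labelling and capillary electrophoresis, with bidirectional fitting relative to DMSO.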

[4] = ATG_Oct_MLP_CIS: Attagene CIS-FACTORIAL HepG2 Assay for human Octamer-Binding Transcription Factor (Oct) (AID 2282993; active = hit-call score of the fitted dose curve at least 0.9, where 1 is the maximum; inactive = score below 0.9); conditions: HepG2 Attagene cis-factorial Oct reporter, mRNA; actives raise or lower the signal
Outline: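 Transient MRTU transfection of HepG2 → 24 h compound treatment → RNA isolation, reverse transcription, PCR → 6-FAM primer extension, HpaI digest → capillary electrophoresis. Activity fitted both directions against DMSO.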

[5] = target: human Peroxisome Proliferator-activated Receptor alpha (PPARa), PPARA (gene 5465) (UniProt Q07869); assay: ATG_PPARa_TRANS: Attagene TRANS-FACTORIAL HepG2 Assay for human Peroxisome Proliferator-activated Receptor alpha (PPARa) (AID 2283001);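 as to AC50: potency for gain of reporter signal over DMSO so agonist or activator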
human Peroxisome Proliferator-activated Receptor alpha (PPARa), PPARA (gene 5465), sequence (Q07869 whole entry, looked up, the tested form may be a part): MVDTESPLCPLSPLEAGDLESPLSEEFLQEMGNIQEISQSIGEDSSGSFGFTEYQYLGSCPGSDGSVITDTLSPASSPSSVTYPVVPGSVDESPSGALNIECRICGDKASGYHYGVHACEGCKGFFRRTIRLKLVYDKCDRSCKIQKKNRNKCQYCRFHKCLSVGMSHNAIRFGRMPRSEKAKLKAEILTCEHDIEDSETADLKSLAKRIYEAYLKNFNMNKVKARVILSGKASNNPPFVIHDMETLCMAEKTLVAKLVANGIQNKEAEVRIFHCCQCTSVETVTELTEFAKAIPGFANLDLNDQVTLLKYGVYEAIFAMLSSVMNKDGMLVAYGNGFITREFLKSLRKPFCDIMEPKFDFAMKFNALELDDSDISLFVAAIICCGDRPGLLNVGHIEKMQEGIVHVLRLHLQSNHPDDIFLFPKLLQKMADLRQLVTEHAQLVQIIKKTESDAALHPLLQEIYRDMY
Outline: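 Read-out is fluorescence of reporter cDNA fragments resolved by capillary electrophoresis after RT-PCR. Human HepG2 liver cells carried transfected PPARa-Gal4 chimera and GAL4-UAS reporter units, treated 24 h; activity scored as increase over DMSO.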

[6] = target: human Peroxisome Proliferator-activated Receptor delta (PPARd), PPARD (gene 5467) (UniProt Q03181); assay: ATG_PPARd_TRANS: Attagene TRANS-FACTORIAL HepG2 Assay for human Peroxisome Proliferator-activated Receptor delta (PPARd) (AID 2283002)
human Peroxisome Proliferator-activated Receptor delta (PPARd), PPARD (gene 5467), sequence (Q03181 whole entry, looked up, the tested form may be a part): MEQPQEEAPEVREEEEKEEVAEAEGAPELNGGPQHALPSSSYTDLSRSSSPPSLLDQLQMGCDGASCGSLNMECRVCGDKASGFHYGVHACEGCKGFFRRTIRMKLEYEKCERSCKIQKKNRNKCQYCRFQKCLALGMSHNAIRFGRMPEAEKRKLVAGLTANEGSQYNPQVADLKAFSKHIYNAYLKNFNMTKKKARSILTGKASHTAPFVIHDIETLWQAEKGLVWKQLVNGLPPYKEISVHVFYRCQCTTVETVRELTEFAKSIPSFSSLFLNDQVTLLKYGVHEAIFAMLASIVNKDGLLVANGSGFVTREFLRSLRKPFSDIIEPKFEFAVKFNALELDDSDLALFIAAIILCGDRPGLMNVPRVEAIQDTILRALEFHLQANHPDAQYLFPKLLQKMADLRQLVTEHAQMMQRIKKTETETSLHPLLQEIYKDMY
Outline: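 Transient HepG2 transfection (multiple GAL4-UAS RTUs, chimeric receptor-Gal4); 24 h dosing; total RNA → oligo(dT) RT → PCR → 6-FAM primer extension → HpaI cut → CE. Positive direction vs DMSO.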

[7] = target: human Retinoic Acid Receptor beta (RARb), RARB (gene 5915) (UniProt P10826); assay: ATG_RARb_TRANS: Attagene TRANS-FACTORIAL HepG2 Assay for human Retinoic Acid Receptor beta (AID 2283004)
human Retinoic Acid Receptor beta (RARb), RARB (gene 5915), sequence (P10826 whole entry, looked up, the tested form may be a part): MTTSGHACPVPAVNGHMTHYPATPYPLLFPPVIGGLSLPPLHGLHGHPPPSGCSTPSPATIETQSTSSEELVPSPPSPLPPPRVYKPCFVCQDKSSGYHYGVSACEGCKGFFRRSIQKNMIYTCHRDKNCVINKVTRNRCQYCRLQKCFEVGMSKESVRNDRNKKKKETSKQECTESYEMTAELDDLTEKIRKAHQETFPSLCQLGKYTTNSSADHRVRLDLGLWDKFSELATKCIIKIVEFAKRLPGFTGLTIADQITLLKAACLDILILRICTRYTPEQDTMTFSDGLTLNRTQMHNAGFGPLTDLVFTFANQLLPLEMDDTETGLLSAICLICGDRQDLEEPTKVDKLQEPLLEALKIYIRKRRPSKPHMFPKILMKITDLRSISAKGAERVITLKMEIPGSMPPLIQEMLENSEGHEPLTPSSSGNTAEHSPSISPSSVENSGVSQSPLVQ
Outline: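 Induction of reporter mRNA from a chimeric RARb-Gal4 construct was measured by RT-PCR, FAM labelling, HpaI digestion and capillary electrophoresis. Measurements followed 24 h compound treatment of transiently transfected human HepG2 liver cells, with DMSO as baseline.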

[8] = target: Nuclear receptor subfamily 1 group I member 2 (Homo sapiens) (UniProt O75469); assay: ATG_PXR_TRANS: Attagene TRANS-FACTORIAL HepG2 Assay for human Pregnane X Receptor (PXR) (AID 2283008)
Nuclear receptor subfamily 1 group I member 2 (Homo sapiens), sequence (O75469 whole entry, looked up, the tested form may be a part): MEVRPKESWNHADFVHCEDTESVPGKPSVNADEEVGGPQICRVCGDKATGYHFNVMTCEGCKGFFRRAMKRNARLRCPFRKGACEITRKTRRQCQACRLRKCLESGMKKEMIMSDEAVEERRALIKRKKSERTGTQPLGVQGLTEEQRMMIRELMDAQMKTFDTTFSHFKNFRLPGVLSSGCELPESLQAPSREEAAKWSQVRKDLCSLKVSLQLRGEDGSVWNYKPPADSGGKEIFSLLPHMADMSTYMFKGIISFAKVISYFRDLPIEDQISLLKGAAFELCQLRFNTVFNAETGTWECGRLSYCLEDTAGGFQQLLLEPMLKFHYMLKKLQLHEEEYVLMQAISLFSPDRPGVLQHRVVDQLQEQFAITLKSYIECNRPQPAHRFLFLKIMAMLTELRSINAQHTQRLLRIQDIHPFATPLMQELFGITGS
Outline: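 HepG2 cells transiently transfected with multiple reporter units, here a PXR-GAL4 chimera driving a GAL4-UAS reporter; 24 h compound exposure. Reporter mRNA measured by RT-PCR, FAM labelling and capillary electrophoresis; gain of signal fitted against DMSO baseline.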

[9] = target: human Retinoic Acid Receptor gamma (RARg), RARG (gene 5916) (UniProt P13631); assay: ATG_RARg_TRANS: Attagene TRANS-FACTORIAL HepG2 Assay for human Retinoic Acid Receptor gamma (RARg) (AID 2283009)
human Retinoic Acid Receptor gamma (RARg), RARG (gene 5916), sequence (P13631 whole entry, looked up): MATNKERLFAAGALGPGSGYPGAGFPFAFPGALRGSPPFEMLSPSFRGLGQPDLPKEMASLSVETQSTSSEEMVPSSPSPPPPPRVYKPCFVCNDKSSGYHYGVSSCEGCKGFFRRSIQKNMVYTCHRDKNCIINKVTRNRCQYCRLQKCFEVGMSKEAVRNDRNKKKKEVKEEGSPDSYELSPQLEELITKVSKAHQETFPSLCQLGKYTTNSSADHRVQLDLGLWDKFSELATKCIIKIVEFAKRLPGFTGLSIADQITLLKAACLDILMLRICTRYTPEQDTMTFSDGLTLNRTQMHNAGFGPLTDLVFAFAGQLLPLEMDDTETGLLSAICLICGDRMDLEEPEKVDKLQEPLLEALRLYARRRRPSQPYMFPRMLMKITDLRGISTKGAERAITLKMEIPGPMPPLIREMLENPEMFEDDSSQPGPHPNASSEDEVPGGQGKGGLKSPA
Outline: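 Transient transfection of HepG2 with multi-reporter constructs, then 24 h chemical treatment. Total RNA isolated, reverse-transcribed, PCR-amplified, fluorescently labelled and resolved by capillary electrophoresis; activity scored as mRNA induction versus DMSO.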

[10] = target: human RAR-related Orphan Receptor beta (RORb), RORB (gene 6096) (UniProt Q92753); assay: ATG_RORb_TRANS: Attagene TRANS-FACTORIAL HepG2 Assay for human RAR-related Orphan Receptor beta (RORb) (AID 2283010)
human RAR-related Orphan Receptor beta (RORb), RORB (gene 6096), sequence (Q92753 whole entry, looked up, the tested form may be a part): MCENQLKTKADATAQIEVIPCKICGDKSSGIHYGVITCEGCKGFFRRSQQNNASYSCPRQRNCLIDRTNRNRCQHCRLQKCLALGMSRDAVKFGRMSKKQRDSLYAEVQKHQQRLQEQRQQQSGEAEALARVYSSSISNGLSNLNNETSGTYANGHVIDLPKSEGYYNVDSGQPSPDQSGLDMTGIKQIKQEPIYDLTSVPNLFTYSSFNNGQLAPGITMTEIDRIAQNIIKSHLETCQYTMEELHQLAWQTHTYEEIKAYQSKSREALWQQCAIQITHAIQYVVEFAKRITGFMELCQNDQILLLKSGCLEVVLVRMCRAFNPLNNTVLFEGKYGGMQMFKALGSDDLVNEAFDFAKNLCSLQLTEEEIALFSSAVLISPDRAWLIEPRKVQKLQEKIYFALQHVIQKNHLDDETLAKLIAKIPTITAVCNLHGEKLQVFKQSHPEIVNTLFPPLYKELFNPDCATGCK
Outline: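 Readout is reporter-gene mRNA induction, detected as fluorescence after RT-PCR and capillary electrophoresis, fitted for gain of signal against DMSO controls. Transiently transfected HepG2 liver cells carrying GAL4-UAS reporter constructs were treated for 24 hours.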

[11] = target: Cellular tumor antigen p53 (Homo sapiens) (UniProt P04637); assay: ATG_p53_CIS: Attagene CIS-FACTORIAL HepG2 Assay for human p53 Transcription Factor (AID 2282994; active = hit-call score of the fitted dose curve at least 0.9, where 1 is the maximum; inactive = score below 0.9); conditions: HepG2 p53 cis-element reporter, Attagene mRNA; actives raise or lower the signal
Cellular tumor antigen p53 (Homo sapiens), sequence (P04637 whole entry, looked up): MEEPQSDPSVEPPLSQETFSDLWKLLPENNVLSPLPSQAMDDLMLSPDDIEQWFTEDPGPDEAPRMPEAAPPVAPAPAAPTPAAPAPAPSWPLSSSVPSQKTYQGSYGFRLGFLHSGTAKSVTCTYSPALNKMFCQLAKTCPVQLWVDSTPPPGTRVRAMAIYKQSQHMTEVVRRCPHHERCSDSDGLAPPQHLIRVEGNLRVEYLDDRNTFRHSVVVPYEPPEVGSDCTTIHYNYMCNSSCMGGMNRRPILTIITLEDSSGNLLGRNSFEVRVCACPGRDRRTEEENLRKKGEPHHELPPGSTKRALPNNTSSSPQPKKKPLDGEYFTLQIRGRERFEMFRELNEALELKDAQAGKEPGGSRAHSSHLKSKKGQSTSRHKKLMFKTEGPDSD
Outline: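 HepG2 cells transiently transfected with multiplexed cis-regulated reporter transcription units read endogenous TF activity. After 24 h compound exposure, reporter mRNA was quantified by RT-PCR, fluorescent labelling, HpaI digestion and capillary electrophoresis; bidirectional fits versus DMSO baseline.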

[12] = target: Retinoic acid receptor alpha (Homo sapiens) (UniProt P10276); assay: ATG_RARa_TRANS: Attagene TRANS-FACTORIAL HepG2 Assay for human Retinoic Acid Receptor alpha (RARa) (AID 2283005)
Retinoic acid receptor alpha (Homo sapiens), sequence (P10276 whole entry, looked up, the tested form may be a part): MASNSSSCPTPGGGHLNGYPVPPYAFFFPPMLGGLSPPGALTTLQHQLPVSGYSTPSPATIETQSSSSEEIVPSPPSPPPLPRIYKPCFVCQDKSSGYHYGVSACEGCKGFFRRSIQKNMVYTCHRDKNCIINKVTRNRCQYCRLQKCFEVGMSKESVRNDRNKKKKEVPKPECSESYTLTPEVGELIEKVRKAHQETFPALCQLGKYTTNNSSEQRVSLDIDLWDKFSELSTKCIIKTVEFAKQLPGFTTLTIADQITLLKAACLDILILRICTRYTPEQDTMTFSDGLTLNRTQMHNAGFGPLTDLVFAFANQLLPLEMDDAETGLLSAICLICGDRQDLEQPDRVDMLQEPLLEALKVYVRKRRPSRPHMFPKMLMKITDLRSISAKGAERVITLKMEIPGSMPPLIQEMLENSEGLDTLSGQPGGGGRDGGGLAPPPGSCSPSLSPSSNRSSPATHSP
Outline: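 Reporter transcripts, measured by RT-PCR with fluorescent labeling and capillary electrophoresis after 24 h dosing, reflect activity of an exogenous human RARa–GAL4 fusion in transiently transfected HepG2. Fitted for increase relative to DMSO.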

[13] = target: Peroxisome proliferator-activated receptor gamma (Homo sapiens) (UniProt P37231); assay: ATG_PPARg_TRANS: Attagene TRANS-FACTORIAL HepG2 Assay for human Peroxisome Proliferator-activated Receptor-gamma (PPARg) (AID 2283007)
Peroxisome proliferator-activated receptor gamma (Homo sapiens), sequence (P37231 whole entry, looked up, the tested form may be a part): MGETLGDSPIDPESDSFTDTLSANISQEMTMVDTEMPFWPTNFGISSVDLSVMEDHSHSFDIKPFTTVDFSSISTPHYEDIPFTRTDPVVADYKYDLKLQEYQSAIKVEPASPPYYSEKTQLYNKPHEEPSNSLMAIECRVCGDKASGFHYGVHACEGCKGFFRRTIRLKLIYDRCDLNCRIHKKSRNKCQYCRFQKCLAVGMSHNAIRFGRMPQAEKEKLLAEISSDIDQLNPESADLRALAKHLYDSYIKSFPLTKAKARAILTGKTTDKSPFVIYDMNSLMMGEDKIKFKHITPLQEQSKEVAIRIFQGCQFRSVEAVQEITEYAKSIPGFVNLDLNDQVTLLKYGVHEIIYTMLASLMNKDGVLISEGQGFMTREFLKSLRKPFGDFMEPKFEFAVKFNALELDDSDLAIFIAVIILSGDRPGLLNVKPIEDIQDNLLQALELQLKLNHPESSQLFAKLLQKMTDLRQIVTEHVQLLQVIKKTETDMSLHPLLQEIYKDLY
Outline: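 HepG2 cells are transiently transfected with GAL4-UAS reporter units driven by chimeric NR-Gal4 fusions and dosed for 24 h. Reporter mRNA is quantified by RT-PCR, 6-FAM labelling, HpaI digestion and capillary electrophoresis. Induction is scored against DMSO.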

[14] = target: Myc proto-oncogene protein (Homo sapiens) (UniProt P01106); assay: ATG_Myc_CIS: Attagene CIS-FACTORIAL HepG2 Assay for human Myelocytomatosis (Myc) Proto-Oncogene Transcription Factor (AID 2282990; active = hit-call score of the fitted dose curve at least 0.9, where 1 is the maximum; inactive = score below 0.9); conditions: HepG2, Attagene cis-reporter transcription factor activity; actives raise or lower the signal
Myc proto-oncogene protein (Homo sapiens), sequence (P01106 whole entry, looked up): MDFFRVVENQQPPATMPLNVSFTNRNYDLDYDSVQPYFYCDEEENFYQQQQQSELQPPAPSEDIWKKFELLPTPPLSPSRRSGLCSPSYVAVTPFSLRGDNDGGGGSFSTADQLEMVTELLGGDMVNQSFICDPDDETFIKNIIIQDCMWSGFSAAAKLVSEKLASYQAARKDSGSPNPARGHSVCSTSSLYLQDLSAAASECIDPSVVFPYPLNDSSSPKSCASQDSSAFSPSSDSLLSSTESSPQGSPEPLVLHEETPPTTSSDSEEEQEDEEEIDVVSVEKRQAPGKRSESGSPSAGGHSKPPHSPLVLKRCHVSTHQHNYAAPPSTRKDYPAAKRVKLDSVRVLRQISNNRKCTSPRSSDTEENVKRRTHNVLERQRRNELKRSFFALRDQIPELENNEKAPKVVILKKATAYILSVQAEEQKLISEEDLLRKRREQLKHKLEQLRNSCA
Outline: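 HepG2, transient MRTU transfection (cis promoters, endogenous TFs); 24 h dosing; TriZol RNA → oligo(dT) RT → PCR → 6-FAM primer extension → HpaI cut → CE. Bidirectional fit vs DMSO.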

SMILES: CC(C)(C)C1CCCCC1=O (stereo unspecified)
- outcome [1]: inactive
- outcome [2]: inactive
- outcome [3]: inactive
- outcome [4]: inactive
- outcome [5]: inactive
- outcome [6]: inactive
- outcome [7]: inactive
- outcome [8]: inactive
- outcome [9]: inactive
- outcome [10]: inactive

SMILES: C(=CC=Nc1ccccc1)C=CNc1ccccc1
- outcome [1]: inactive
- outcome [2]: inactive
- AC50 [3]: 49.4 µM (active)
- outcome [4]: inactive
- outcome [11]: inactive
- outcome [5]: inactive
- outcome [6]: inactive
- outcome [7]: inactive
- outcome [12]: inactive
- outcome [13]: inactive
- outcome [8]: inactive
- outcome [9]: inactive

SMILES: CCCCOCCOC(=O)COc1nc(Cl)c(Cl)cc1Cl
- outcome [1]: inactive
- outcome [2]: inactive
- outcome [3]: inactive
- outcome [5]: inactive
- outcome [12]: inactive
- AC50 [13]: 60.1 µM (active)
- outcome [8]: inactive

SMILES: CCCCCC/C=C/C=O
- outcome [1]: inactive
- outcome [14]: inactive
- outcome [4]: inactive
- AC50 [5]: 66.3 µM (active)
- outcome [6]: inactive
- AC50 [13]: 20.8 µM (active)
- outcome [8]: inactive
- outcome [10]: inactive

SMILES: NCCCN1CCN(CCCN)CC1
- outcome [1]: inactive
- outcome [2]: inactive
- AC50 [3]: 81.2 µM (active)
- outcome [4]: inactive
- outcome [11]: inactive
- outcome [6]: inactive
- outcome [12]: inactive
- outcome [8]: inactive
- outcome [9]: inactive
- outcome [10]: inactive

SMILES: COc1ccc(NC(C)=O)cc1N
- outcome [1]: inactive
- outcome [2]: inactive
- outcome [3]: inactive
- outcome [4]: inactive
- outcome [6]: inactive

SMILES: CC(C)(Oc1ccc(C2CC2(Cl)Cl)cc1)C(=O)O (stereo unspecified)
- outcome [1]: inactive
- outcome [2]: inactive
- outcome [3]: inactive
- outcome [4]: inactive
- outcome [11]: inactive
- AC50 [5]: 0.975 µM (active)
- outcome [12]: inactive
- AC50 [13]: 30.6 µM (active)
- outcome [8]: inactive
- outcome [9]: inactive

SMILES: CCCCCCCCCCOC(C)=O
- outcome [1]: inactive
- outcome [2]: inactive
- outcome [3]: inactive
- outcome [4]: inactive
- outcome [11]: inactive
- outcome [13]: inactive
- outcome [8]: inactive
- outcome [10]: inactive

SMILES: C1=CCCC1
- outcome [1]: inactive
- outcome [2]: inactive
- outcome [3]: inactive
- outcome [4]: inactive
- outcome [11]: inactive
- outcome [5]: inactive
- outcome [8]: inactive
- outcome [9]: inactive

SMILES: C=C(C)[C@H]1CC=C(C)CC1
- outcome [1]: inactive
- outcome [14]: inactive
- outcome [4]: inactive
- outcome [11]: inactive
- outcome [12]: inactive
- outcome [8]: inactive
- outcome [9]: inactive
- outcome [10]: inactive

Reference: PubChem BioAssay (EPA / NIEHS)
